Laboratory results as given in PubChem BioAssay.
Values without a mark were called inactive. The source made the active and inactive calls.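 How the source made its calls: active means viability at or under a set limit in both replicates, limit being median viability minus 3 SD (cut at about 48% in these data, passing the limit was not always enough); inconclusive means at or under the limit in just one replicate; inactive means at or above the limit in both replicates.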

Assay: growth inhibitors of H69AR lung tumor, primary screen, human, duplicate replicates (AID 580);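 further: 100% = mean luminescence of untreated wells and 0% = no signal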
Settings: H69AR lung tumor cells viability, ATP luminescence, 72 h; at 10 µM; active compounds read low

Structure (SMILES)	viability
CN(Cc1cccs1)c1ncnc2sccc12	92.4%
CCOC(=O)N1CCN(C(=O)CN(c2ccc(C)cc2)S(=O)(=O)c2c(C)noc2C)CC1	86.1%
Cc1c2c(nc3nc4ccccc4n13)CC(C)(C)CC2=O	70.9%
COc1ccccc1OC(=O)c1ccc2nsnc2c1	100%
CCN(CCCNC(=O)c1cn(CC)c2ccc(S(=O)(=O)N(C)C)cc2c1=O)c1cccc(C)c1	80%
O=C(O)C1CC(=O)N(c2ccc(OCc3ccccc3Cl)cc2)C1 (stereo not given)	90%
C=CCOc1ccc(C2C(C(=O)c3ccco3)=C(O)C(=O)N2Cc2cccnc2)cc1 (stereo not given)	90.9%
[N-]=[N+]=CC(=O)CC(c1ccccc1)N1C(=O)c2ccccc2C1=O (stereo not given)	103%
CCC1(c2ccc(F)cc2)NC(=O)N(CC(=O)c2ccc[nH]2)C1=O (stereo not given)	96.6%
c1csc(-c2nc3nc4ccccc4nc3n2Cc2ccc3c(c2)OCO3)c1	78%
Cc1n[nH]c(C)c1S(=O)(=O)N1CCN(c2ccccn2)CC1	103%
Cn1c(=O)c2c(nc(NCCc3ccccc3)n2CC(=O)NCCc2ccccc2)n(C)c1=O	79%
Cc1cc(Br)ccc1NC(=O)CCN1C(=O)c2ccncc2C1=O	95.6%
COc1ccccc1Oc1coc2c(CN3CCN(C)CC3)c(O)ccc2c1=O	99.5%
O=C(Nc1ccccc1N1CCN(c2ccc(F)cc2)CC1)c1ccccc1	93.8%
c1ccc(Cc2ccc(OCCn3cncn3)cc2)cc1	95%
Cc1cccc(Nc2nc3c(c(=O)n(C)c(=O)n3C)n2Cc2ccccc2)c1	96.6%
Cc1nn(C)c(C)c1CNC(=O)c1cc2n(n1)C(C(F)(F)F)CC(c1cccs1)N2 (stereo not given)	112%
COc1ccc(CNc2nc3nc(C)cc(C)n3n2)cc1OC	108%
CCOC(=O)c1ccc(N2C(=O)C3CC=CCC3C2=O)cc1 (stereo not given)	99.3%

Structure (SMILES)	viability
CC(C(=O)NCCCN1CCOCC1)n1cccc1C(=O)c1ccccc1 (stereo not given)	95%
Cc1nc(NC2=NCN(CC3CCCO3)CN2)nc2ccccc12 (stereo not given)	85.1%
COCCOC(=O)C1=C(N)OC2=C(C(=O)CC(C)(C)C2)C1c1cccnc1 (stereo not given)	99%
CC(C)(C)NCc1cc2ccccc2[nH]c1=O	93.2%
COc1ccc(-c2noc(-c3cc(Cl)ccc3Cl)n2)cc1OC	107%
CCC(=O)Nc1ccc(Cl)c(NC(=O)C(C)C)c1	111%
COC(=O)c1cc2ccsc2n1CC(=O)Nc1cc(C)cc(C)c1	84.8%
COc1ccc(-c2nnc(SCC#N)o2)cc1	103%
Cc1nc(C)c(C(=O)C2=C(O)C(=O)N(CCN3CCOCC3)C2c2cccnc2)s1 (stereo not given)	97.4%
Cc1ccc(NC(=O)CCC(=O)OCC(F)(F)C(F)F)cc1	103%
CN(C)c1ccc2c(c1)OC(N)=C(C#N)C2c1cccc(F)c1 (stereo not given)	34.7% (active)
CCN1CCN(CCCNC(=O)C2c3ccccc3C(=O)N(C)C2c2ccc(OC)cc2)CC1 (stereo not given)	110%
Cc1oc(-c2ccc(Cl)cc2)nc1CS(=O)CC(=O)NCCCN(C)C1CCCCC1 (stereo not given)	87.1%
CC(C)CCN1CC(C(=O)NCc2ccccc2)CC1=O (stereo not given)	92.6%
CC1CCN(S(=O)(=O)c2ccc3[nH]cc(C(=O)NCCN4CCOCC4)c(=O)c3c2)CC1	96.4%
Cc1ccc(S(=O)(=O)N(C)Cc2cc3ccccc3[nH]c2=O)cc1	91.5%
CC(=O)N1CCN(c2ccc(S(=O)(=O)N3CCCCC3)cn2)CC1	88.6%
CCOC(=O)c1cnc(-n2nc(C)cc2C)nc1Nc1cccc(C(C)=O)c1	88%
Fc1ccc(NCc2nnc(SCc3nnc(-c4ccccc4)o3)n2CC2CCCO2)cc1 (stereo not given)	78.9%
O=C1Nc2ccccc2OC1CC(=O)N1CCCC1 (stereo not given)	102%
